Assay outcomes (PubChem BioAssay)
Compounds with a hit are over-represented: about 7.1% of the library has one in this group of screens.
IL1B secr inh: blocks inflammasome-driven IL-1 beta release; THP-1 LPS/ATP IL-1B secretion, AlphaLISA, 16 h; hits give low values; activity change, % at 57.5 µM; 4.7% of 360,000 active; in the data active means activity change below about -50%; inconclusive means mostly about -30% to -49%; further: on the % scale 0 is the no-effect control and ±100 the full control effect
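Secreted IL-1B measured by AlphaLISA bead assay after 16 h compound exposure of THP-1 cells; compounds (final up to 57.5 uM) added 1 h before LPS (250 ng/mL) and ATP (1.25 mM) stimulation; lower signal means less secretion.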
SW480 rereplic: DNA re-replication induction in SW480 cells; SW480 DNA re-replication, Hoechst DNA content imaging, 48 h; Potency, µM (top dose mostly 46.1 µM), inactives show top-dose re-replication activation, actives largely listed as activators; 1.8% of 340,000 active; AID 624297; further: potency means the concentration at half of the fitted maximal effect; % of control where 0% means no effect; nearly all actives have a fitted effect of over 55% in size
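250 cells/well; 23 nL cpd via pin tool; 48 hr, 37 C, 5% CO2; Hoechst 40 min; imager read of total nuclear intensity, ex 405/em 500-530 nm.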
MCF10A rerep: inducers of DNA re-replication in MCF 10A breast cells; MCF 10A DNA re-replication, Hoechst nuclear intensity, 48 h; Potency, µM (highest dose often 46.1 µM), inactives show top-dose activity, positive = re-replication, usual class: activators; 2.9% of 350,000 active; further: potency means the concentration at half of the fitted maximal effect; % of control where 0% means no effect; nearly all actives have a fitted effect of over 50% in size
PINK1 modulator: changes PINK1 expression. AID 624263. PINK1 immunofluorescence, high-content cytometry, 24 h. Potency, µM (titrated, usually from 76.6 µM), for the others: at the top dose activation (PINK1 increase), usual class: activators. 0.2% of 410,000 active; active means well fitted activation curve with a large enough effect; inconclusive means small, poorly fitted or top-dose-only effect; cell line not stated here; further: potency means the concentration at half of the fitted maximal effect; % of control where 0% means no effect; nearly all actives have a fitted effect of over 65% in size
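PINK1 protein, normally rapidly degraded, was detected by immunofluorescence after 24 hour compound treatment of a stable cell line. Titration data (5 concentrations) came from laser-scanning cytometry, with CCCP-treated wells as controls.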
ATXN2 expr inh: reduces ATXN2 reporter expression in HEK-293 cells | HEK-293 ATXN2-luciferase reporter, luminescence, 24 h | AID 1745845 | Potency, µM (highest dose often 57 µM), for inactives: at the top dose activity change, negative = inhibition, usual class: inhibitors | 0.72% of 360,000 active; further: potency means the concentration at half of the fitted maximal effect; on the % scale 0 is the no-effect control and ±100 the full control effect; nearly all actives have a fitted effect of over 55% in size
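qHTS (up to 57 uM final) was run with 24 h compound exposure of reporter cells at 37 °C. Each well was multiplexed: SteadyGlo luminescence measured ATXN2-luciferase expression after a fluorogenic Gly-Phe-AFC viability readout (25 uM final).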
S2 tox: cell viability loss in ATXN counter-screen | S2 cells (HEK-293 line with an ATXN2-luciferase reporter) viability, CellTiter-Fluor protease fluorescence, 24 h | Potency, µM (titrated, usually from 56.7 µM), actives largely listed as cytotoxic | 0.49% of 400,000 active | AID 651635; further: potency means the concentration at half of the fitted maximal effect; nearly all actives have a fitted effect of over 40% in size
Starred values were filed as active, the others as inactive; i = inactive; ? = inconclusive; nt = not tested or not shown; [ ] = remark or other dose. Unless noted, the call rests on the fitted dose curve; in most records, active means well fitted curve in the direction sought with a large enough effect; inconclusive means small, poorly fitted or top-dose-only effect, or another doubt; inactive means no such curve, though single readings can be large; an effect the other way counts as inactive or inconclusive.

SMILES | IL1B secr inh | SW480 rereplic | MCF10A rerep | PINK1 modulator | ATXN2 expr inh | S2 tox
Cc1ccc(Oc2c(C=O)c3ccccc3n2C)cc1 | -17.7 | 1.8% | 12.6% | -0.8% | 1.1% | i
COC(=O)C1CCN(Cc2ccc3c(c2)CN(C(=O)c2cc(C)on2)CCO3)CC1 | nt | nt | nt | 0.2% | nt | i
COCCNC(=O)c1ccc2c(c1)N(Cc1cc(C)ccc1C)C(=O)c1ccccc1S2(=O)=O | nt | nt | nt | 0.2% | nt | nt
Cc1cc(C)n(-c2nnc(Nc3ccc(C(C)C)cc3)c3ccccc23)n1 | nt | nt | nt | 1.8% | -37.4% | i
CC(C)CNC(=O)CSc1nc2nn(-c3ccccc3)c(=O)c-2c2n1CCCCC2 | -52.9* | 4.7% | -6.4% | 1.9% | -19.0% | i
CN(C)C(=O)c1ccc(S(=O)(=O)c2ccc(NC(=O)[C@@](C)(O)C(F)(F)F)c(Cl)c2)cc1 | nt | nt | nt | nt | -18.3% | nt
Cc1cccc(CSC(Nc2ccc(F)cc2)=C(C#N)C#N)c1 | -17.6 | ? | 14.6µM* | ? | ? | i
CCc1cccc(NC(=O)C(c2ccccc2)N2Cc3ccccc3C2=O)c1 (centres undefined) | nt | nt | nt | -1.9% | nt | nt
Cc1nc2ccccc2c(N)c1C(=O)/C=C/c1ccccc1 | -100.3* | ? | 27.5% | -0.9% | ? | ?
CC(=O)/C=C1/C(=O)Nc2ccccc21 | -15.0 | -5.1% | ? | 4.9% | ? | ?
CCN(CC)CCN(Cc1cc2cc(C)c(C)cc2[nH]c1=O)C(=S)NCc1ccco1 | -141.9* | 0.9% | 0.1% | -0.6% | -3.1% | i
CCOC(=O)c1c(CN2CCOCC2)n(-c2ccccc2)c2cc(Br)c(O)cc12 | -15.2 | -21.7% | -1.1% | nt | nt | nt
C=CCN(C(=O)CSc1nc2c(sc3ccccc32)c(=O)n1CCN(CC)CC)c1ccccc1 | -79.8* | ? | ? | 0.6% | ? | ?
COc1ccc(-c2nn3c(-c4cc(-c5ccccc5)n[nH]4)nnc3s2)cc1OC | nt | nt | nt | 1.3% | nt | nt
O=C(/C=C/c1ccco1)Nc1ccc(-c2nc3ccccc3[nH]2)cc1 | -11.3 | ? | 2.59µM* | ? | ? | ?
C/C(=N/Nc1cc(-c2ccccc2)nc(-c2ccccc2)n1)c1ccc(O)cc1 | -105.3* | -2.3% | 18.4µM* | -2.1% | -6.8% | ?
CCc1ccc2nc(N(Cc3cccnc3)C(=O)Cc3ccccc3)sc2c1 | nt | nt | nt | 3.2% | nt | nt
C/C(=N\NC(=O)c1cc(Br)ccc1O)c1ccccn1 | -81.3* | ? | ? | -0.3% | ? | i
COc1ccc(C(=O)Nc2ccc(S(=O)(=O)N3CCCCC3C)cc2)c(OC)c1OC (centres undefined) | -59.5* | 0.2% | 9.1% | ? | 0.0% | i
COc1ccc(OC)c(Nc2nc(NCc3ccco3)c3ccccc3n2)c1 | -97.4* | ? | ? | ? | 31.6µM* | nt
Brc1cccc(-c2nnc(SCc3nc4ccccc4[nH]3)o2)c1 | -55.5* | -5.7% | 10.1% | 1.2% | -2.9% | i
CC(C)[C@H](CO)Nc1nc(NCc2ccc(S(N)(=O)=O)cc2)c2ncn(C(C)C)c2n1 | -103.4* | 18.4µM* | 27.3% | -1.4% | ? | ?
CCc1cccc(CC)c1N1C(=O)C2=C(SCCCS2)C1=O | -4.4 | nt | nt | 3.5% | nt | nt
CC(C)CSC1=NSC2=NC(=O)/C(=C\c3ccccc3)C(=N)N12 | 12.1 | 24.8% | 14.6µM* | 25.4% | 10.5%[11.3 µM] | i
CCC(=O)Nc1nonc1-c1nc2ccccc2n1Cc1ccc(Cl)c(Cl)c1 | 82.5 | 0.4% | 5.17µM* | 15.0% | -7.8% | i
SMILES | IL1B secr inh | SW480 rereplic | MCF10A rerep | PINK1 modulator | ATXN2 expr inh | S2 tox
C=C1C(=O)[C@]23C[C@H]1CC[C@H]2[C@]1(C)[C@@H](OC(C)=O)CC[C@@](C)(C(=O)O)[C@H]1C[C@@H]3O | -78.3* | nt | nt | 2.1% | 3.16µM* | nt
Cc1[nH]c2ccccc2c1/C=N/NC(=O)C1CC1(c1ccccc1)c1ccccc1 (centres undefined) | ? | ? | 23.1µM* | -0.1% | -35.7% | ?
COC(=O)c1ccc(COc2ccccc2/C=C(\C#N)C(=O)Nc2c(C)cccc2C)cc1 | -79.4* | 23.5% | 8.2µM* | 0.8% | -23.2% | i
CNc1nc(NCc2ccco2)c2ccccc2n1 | nt | nt | nt | 2.4% | nt | nt
CC1(C)S[C@@H]2[C@H](NC(=O)C(c3ccccc3)S(=O)(=O)O)C(=O)N2[C@H]1C(=O)O (some centres undefined) | nt | nt | nt | nt | -3.6% | i
CCn1c(C(=O)Nc2ccc(C)cc2C)cc2sc(Cl)cc21 | nt | nt | nt | 0.0% | -9.4% | i
COc1cc(/C=N/NC(=O)c2ccccc2O)ccc1OCC(=O)Nc1ccccc1 | 14.1 | -4.8% | ? | -3.4% | 10.8% | ?
COc1ccc(OC)c([N+](=O)[O-])c1C(N)=O | 12.5 | -2.6% | 0.4% | 0.0% | ? | nt
Cc1c(C(=O)N(Cc2ccco2)Cc2ccccc2Cl)oc2ccc(F)cc12 | nt | nt | nt | 2.8% | 0.8% | i
Cc1nc(N)c(C#N)c(-c2ccccc2)c1C | -12.7 | -4.2% | -1.9% | -0.9% | 5.7% | i
Cc1cnc(C)c(-c2cc(F)cc3c2OC(CNC(=O)C2CCOC2)C3)n1 (centres undefined) | nt | nt | nt | 2.8% | nt | i
COc1ccccc1NCC(=O)N/N=C/c1c(O)ccc2ccccc12 | 170.9 | 3.26µM* | ? | 8.1% | 2.51µM* | i
O=C1/C(=C/c2ccccc2)CCc2ccc(Cl)nc21 | -105.3* | ? | ? | -6.9% | ? | ?
Cc1ccc(-n2nc(C)c3c(-c4cccs4)c(C#N)c(N)nc32)cc1 | 24.9 | ? | 8.2µM* | 5.4% | 3.4% | i
CCCN(CCC)C(=O)Cn1c(=O)n(Cc2ccc(C(=O)NCCc3ccc(Cl)cc3)cc2)c(=O)c2ccccc21 | nt | nt | nt | 0.8% | 6.4% | i
Cc1ccc(NC(=O)CCl)cc1S(=O)(=O)N1CCCCCC1 | -87.1* | ? | ? | -0.5% | ? | ?
COc1ccc(S(=O)(=O)N(CCCN2CCCC2=O)Cc2cc3cc(C)c(C)cc3[nH]c2=O)cc1 | -72.6* | 3.3% | -7.9% | -1.0% | 0.5% | ?
COc1ccc(-n2ncc3c(NC(C)(C)CO)ncnc32)cc1 | nt | nt | nt | -0.1% | -12.6% | i
O=S(=O)(NC1CCCCC1)c1ccc(Cl)s1 | 7.2 | ? | 20.6µM* | -0.8%[38.3 µM] | 0.1% | i
COc1ccc(C(=O)CSc2nc(SC)ns2)cc1OC | 0.5 | 0.5% | 1.6% | 16.8% | 9.6% | i
